High-throughput results (PubChem BioAssay)
ATXN2 expr inh: Primary qHTS for Inhibitors of ATXN expression | 360,000 compounds, 0.72% hits | HEK-293 ATXN2-luciferase reporter, luminescence, 24 h | AID 1745845, 2022 | Potency, µM (highest dose often 57 µM), hits mostly inhibitors; note: nearly all actives have a fitted effect of over 55% in size
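qHTS (up to 57 uM final) was run with 24 h compound exposure of reporter cells at 37 °C. Each well was multiplexed: SteadyGlo luminescence measured ATXN2-luciferase expression after a fluorogenic Gly-Phe-AFC viability readout (25 uM final).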
S2 tox: Viability Counterscreen for Primary qHTS for Inhibitors of ATXN expression; S2 cells (HEK-293 line with an ATXN2-luciferase reporter) viability, CellTiter-Fluor protease fluorescence, 24 h; 400,000 compounds, 0.49% hits; Potency, µM (top dose mostly 56.7 µM), usual class: cytotoxic; note: nearly all actives have a fitted effect of over 40% in size
HT1080 IDH1KD tx: qHTS for induction of synthetic lethality in tumor cells producing 2HG: qHTS for the HT-1080-IDH1KD cell line | AID 686971, 2013 | Potency, µM (doses to about 46.1 µM), usual class: cytotoxic | HT-1080 IDH1 knockdown viability, ATP luminescence, 48 h | 360,000 compounds, 2% hits
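After a 2 h attachment period, IDH1KD HT-1080 cells took pin-transferred compound for 48 h at 37 °C; ATP-based luminescence after 10 min room-temperature reagent incubation reported viability.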
KB-V1 cytotox: qHTS assay for MDR1-selective chemotherapeutics: Primary screen using the drug-selected MDR subline cells KB-V1; KB-V1 MDR cells viability, CellTiter-Glo, 72 h; 400,000 compounds, 3.4% hits; Potency, µM (doses to about 46.1 µM), usual class: cytotoxic; note: nearly all actives have a fitted effect of over 60% in size
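Drug-selected KB-V1 cells, grown in DMEM lacking phenol red with 10% FBS, receive compound titrations; after three days at 37 degrees C, surviving cell ATP is quantified by CellTiter-Glo luminescence and responses normalized and curve-fitted.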
KB-3-1 cytotox: qHTS assay for MDR1-selective chemotherapeutics: Primary screen using the parental adenocarcinoma cell KB-3-1; AID 1347075, 2019; Potency, µM (top dose mostly 46.1 µM), usual class: cytotoxic; KB-3-1 viability, CellTiter-Glo ATP luminescence, 72 h; 400,000 compounds, 1.4% hits; note: nearly all actives have a fitted effect of over 60% in size
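72 h, 37 °C compound treatment of KB-3-1 parental cells; CellTiter-Glo added, 10 min, luminescence read. Data corrected against DMSO-only plates and normalized before curve fitting.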
HT1080NT lethal: qHTS for induction of synthetic lethality in tumor cells producing 2HG: qHTS for the HT-1080-NT fibrosarcoma cell line. 360,000 compounds, 1.6% hits. HT-1080-NT fibrosarcoma viability, CellTiter-Glo ATP luminescence, 48 h. AID 686970, 2013. Potency, µM (doses to about 46.1 µM), actives largely listed as cytotoxic;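 note: NT is the 2HG producing partner of a matched IDH1 knockdown line; nearly all actives have a fitted effect of over 55% in size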
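HT-1080-NT fibrosarcoma cells (2HG-overproducing), 750 cells/well in RPMI with 5% FBS, dosed after 2 h and incubated 48 h at 37C. CellTiter-Glo luminescence normalized to DMSO and no-cell wells; concentration-response curves fitted and classed.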
A number is an active result; [ ] = dose if it differs, or a comment. Hits are enriched below; roughly 6.2% of the tested compounds scored in any of these assays. Calls come from the whole dose curve; as a rule, active = well fitted curve in the direction sought with a large enough effect; inconclusive = small, poorly fitted or top-dose-only effect, or another doubt; inactive = no such curve, though single readings can be large; an effect the other way counts as inactive or inconclusive.

For CC(NC(=O)c1ccc([N+](=O)[O-])o1)C12CC3CC(CC(C3)C1)C2 (stereo not given) the results were ATXN2 expr inh inactive, S2 tox inactive, HT1080 IDH1KD tx inconclusive, KB-V1 cytotox inconclusive, KB-3-1 cytotox inconclusive and HT1080NT lethal 18µM.
Screening COc1cc(C(=O)OCc2cc(=O)n3nc(C4CCCCC4)sc3n2)cc(OC)c1OC returned ATXN2 expr inh inactive, S2 tox inactive, KB-V1 cytotox inactive and KB-3-1 cytotox inactive.
Screening CCc1ccccc1NC(=O)CN1CCCN(Cc2cc(C)ccc2C)S1(=O)=O returned KB-V1 cytotox inactive and KB-3-1 cytotox inactive.
`COc1ccc(-c2oc3ccccc3c(=O)c2OC(=O)c2ccc(C)cc2)cc1` gave ATXN2 expr inh inactive, S2 tox inactive, HT1080 IDH1KD tx inactive, KB-V1 cytotox 11.6µM, KB-3-1 cytotox inconclusive and HT1080NT lethal inactive.
COCCOC(=O)c1[nH]c2c(c1C)C(=O)CC(c1ccc(F)cc1)C2 (stereo not given) was read as ATXN2 expr inh inactive, S2 tox inconclusive, HT1080 IDH1KD tx 23µM, KB-V1 cytotox inconclusive, KB-3-1 cytotox 7.3µM and HT1080NT lethal inconclusive.
COCCNC(=O)/C(C#N)=C\c1ccc(CNC(=O)C(=O)Nc2ccc(C)c(C)c2)o1 was read as ATXN2 expr inh inactive, S2 tox inactive, HT1080 IDH1KD tx inactive, KB-V1 cytotox inactive, KB-3-1 cytotox inactive and HT1080NT lethal inactive.
O=C(N/N=C/c1ccccc1)c1[nH]c2ccc(Br)cc2c1-c1ccccc1 was read as ATXN2 expr inh inactive, S2 tox inconclusive, HT1080 IDH1KD tx 0.73µM, KB-V1 cytotox 0.82µM, KB-3-1 cytotox 0.73µM and HT1080NT lethal 0.46µM.
Screening O=C(NCCC1CCCCN1S(=O)(=O)c1ccc(F)cc1)C(=O)Nc1ccccc1F (stereo not given) returned ATXN2 expr inh inactive, S2 tox inactive, HT1080 IDH1KD tx inactive, KB-V1 cytotox inactive, KB-3-1 cytotox inactive and HT1080NT lethal inactive.
`CCCS(=O)(=O)c1ncc(Cl)c(C(=O)Nc2c(C(=O)c3ccccc3)oc3ccccc23)n1` gave ATXN2 expr inh inactive, S2 tox inactive, KB-V1 cytotox inactive and KB-3-1 cytotox inactive.
`Nc1nc(Nc2cccc(F)c2)nc(NCc2ccco2)c1[N+](=O)[O-]` gave ATXN2 expr inh inactive, S2 tox inactive, HT1080 IDH1KD tx 26µM, KB-V1 cytotox inconclusive, KB-3-1 cytotox inconclusive and HT1080NT lethal 9.2µM.
Cc1ccc(S(=O)(=O)NC(N)=NCCc2ccc(Cl)cc2)cc1 was read as ATXN2 expr inh inactive, S2 tox inactive, HT1080 IDH1KD tx inactive, KB-V1 cytotox 16µM, KB-3-1 cytotox inactive and HT1080NT lethal inactive.
CCOC(=O)C1=C(C)N=c2sc(=Cc3cc(Cl)c(OCC(=O)O)c(Cl)c3)c(=O)n2C1c1cccc(OC)c1 (stereo not given) was read as ATXN2 expr inh inactive, S2 tox inactive, HT1080 IDH1KD tx 20.6µM, KB-V1 cytotox inactive, KB-3-1 cytotox inactive and HT1080NT lethal 25.9µM.
`COc1cccc(NC(=O)CSc2ncc3c(n2)-c2ccc(Cl)cc2N(C)S3(=O)=O)c1` gave ATXN2 expr inh inactive, S2 tox inactive, KB-V1 cytotox inactive and KB-3-1 cytotox inactive.
CCn1c2ccccc2c2nnc(SCC(N)=O)nc21 was read as ATXN2 expr inh inactive, S2 tox inactive, HT1080 IDH1KD tx inactive, KB-V1 cytotox inactive, KB-3-1 cytotox inactive and HT1080NT lethal inconclusive.
`CCN(CC(=O)Nc1cc(C)on1)CC(=O)Nc1ccccc1C(F)(F)F` gave ATXN2 expr inh inactive, S2 tox inactive, HT1080 IDH1KD tx inactive, KB-V1 cytotox 18µM, KB-3-1 cytotox inactive and HT1080NT lethal inactive.
For COc1ccc(-c2ccc(NS(=O)(=O)c3ccc(NC(C)=O)cc3)cc2)nn1 the results were ATXN2 expr inh inactive, S2 tox inactive, KB-V1 cytotox inactive and KB-3-1 cytotox inactive.
O=C(/C=C/c1ccccc1)/C=C/c1ccccc1 was read as ATXN2 expr inh inconclusive, S2 tox 39.8µM, HT1080 IDH1KD tx inconclusive, KB-V1 cytotox inconclusive, KB-3-1 cytotox inconclusive and HT1080NT lethal inactive.
CCn1c(SCC(=O)NC2CCCCC2C)nnc1-c1ccc(OC)cc1 (stereo not given) was read as ATXN2 expr inh inactive, S2 tox inactive, HT1080 IDH1KD tx inactive, KB-V1 cytotox 2.59µM, KB-3-1 cytotox inactive and HT1080NT lethal inactive.
Screening CCC(=O)c1ccccc1OCCSc1nc(C)cc(=O)[nH]1 returned ATXN2 expr inh inactive, S2 tox inactive, HT1080 IDH1KD tx inactive, KB-V1 cytotox 15µM, KB-3-1 cytotox inactive and HT1080NT lethal inactive.
`CCc1ccc(C(=O)c2cn(CC(=O)Nc3ccc(OC)c(OC)c3)c3ccc(C)cc3c2=O)cc1` gave ATXN2 expr inh inactive, S2 tox inactive, KB-V1 cytotox inactive and KB-3-1 cytotox inactive.
O=Cc1ccccc1Oc1ccccc1 was read as ATXN2 expr inh inactive, S2 tox inactive, HT1080 IDH1KD tx inactive, KB-V1 cytotox inconclusive, KB-3-1 cytotox inactive and HT1080NT lethal inactive.
For CN(Cc1ccccc1)c1nc(-c2ccc([N+](=O)[O-])cc2)nc2ccccc12 the results were ATXN2 expr inh inactive, S2 tox inactive, HT1080 IDH1KD tx inactive, KB-V1 cytotox inactive, KB-3-1 cytotox inactive and HT1080NT lethal inactive.
For O=C(NCC(c1cccs1)N1CCOCC1)c1ccc(Cl)cc1 (stereo not given) the results were ATXN2 expr inh inactive, S2 tox inactive, HT1080 IDH1KD tx inconclusive, KB-V1 cytotox inconclusive, KB-3-1 cytotox inconclusive and HT1080NT lethal inconclusive.
`CCOc1ccccc1NC(=O)c1ccccc1-c1nc(-c2ccccc2)no1` gave ATXN2 expr inh inactive, S2 tox inactive, HT1080 IDH1KD tx inactive, KB-V1 cytotox 8.2µM, KB-3-1 cytotox inconclusive and HT1080NT lethal inactive.
Cc1ccc(C)c(NC(=O)c2ccccc2NS(=O)(=O)c2cc([N+](=O)[O-])ccc2C)c1 was read as ATXN2 expr inh inconclusive, S2 tox inactive, HT1080 IDH1KD tx 13µM, KB-V1 cytotox inactive, KB-3-1 cytotox 21µM and HT1080NT lethal 10µM.
For O=C(NCC1CCCO1)C(c1cccs1)N(Cc1ccccc1Cl)C(=O)c1ccc(-c2ccccc2)[nH]1 (stereo not given) the results were ATXN2 expr inh inactive, S2 tox inactive, HT1080 IDH1KD tx inconclusive, KB-V1 cytotox 4.11µM, KB-3-1 cytotox inactive and HT1080NT lethal inactive.
CCc1ccc(C2c3c(-c4ccccc4O)n[nH]c3C(=O)N2Cc2cccnc2)cc1 (stereo not given) was read as ATXN2 expr inh inconclusive, KB-V1 cytotox inconclusive and KB-3-1 cytotox inactive.
For COc1ccccc1NC(=S)N1CCC(c2nc3ccccc3o2)CC1 the results were S2 tox inactive, HT1080 IDH1KD tx inactive, KB-V1 cytotox inactive, KB-3-1 cytotox inactive and HT1080NT lethal inactive.
`COCCN1C(=O)c2oc3ccc(C)cc3c(=O)c2C12C(=O)N(C)c1ccccc12` (stereo not given) gave ATXN2 expr inh inactive, S2 tox inactive, KB-V1 cytotox inactive and KB-3-1 cytotox inactive.
